FLuc inh-1 – inhibitors of firefly (Photinus pyralis) luciferase; Potency, µM (titrated, usually from 115 µM), usual class: inhibitors; purified P. pyralis luciferase, luminescence, biochemical; 2.5% of 76,000 active; AID 1347043; P08659; further: nearly all actives have a fitted effect of over 65% in size
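Purified P. pyralis luciferase (10nM final) in 50mM Tris acetate pH 7.5, 10mM Mg acetate, 0.01% Tween-20, 0.05% BSA with 10uM D-luciferin and 10uM ATP. Compounds titrated qHTS. Luminescence imaged on CCD.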
GPT2 inhibitor – inhibitors of human GPT2 alanine aminotransferase; 0.25% of 100,000 active; Recombinant GPT2, coupled pyruvate oxidase/HRP Amplex Red fluorescence; Potency, µM (top dose mostly 57.7 µM), most hits filed as inhibitors; further: nearly all actives have a fitted effect of over 60% in size
Target sequence (Q8TD30 whole entry, looked up): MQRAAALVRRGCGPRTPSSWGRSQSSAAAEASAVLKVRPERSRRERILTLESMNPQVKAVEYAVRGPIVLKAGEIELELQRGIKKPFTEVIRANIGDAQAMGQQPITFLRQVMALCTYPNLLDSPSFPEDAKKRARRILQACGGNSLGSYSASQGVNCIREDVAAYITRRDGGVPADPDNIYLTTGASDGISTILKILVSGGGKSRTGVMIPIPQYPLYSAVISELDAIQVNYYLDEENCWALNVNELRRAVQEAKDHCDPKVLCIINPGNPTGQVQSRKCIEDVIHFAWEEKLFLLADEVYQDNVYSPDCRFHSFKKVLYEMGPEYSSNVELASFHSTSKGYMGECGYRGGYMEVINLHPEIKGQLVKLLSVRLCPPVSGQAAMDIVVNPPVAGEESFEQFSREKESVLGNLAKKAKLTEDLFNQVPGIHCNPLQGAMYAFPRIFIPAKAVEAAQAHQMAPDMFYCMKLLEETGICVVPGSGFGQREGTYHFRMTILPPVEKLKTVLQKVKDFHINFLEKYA
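GPT2 10ng/uL, a-KG 250uM, L-Ala 2mM, HEPES pH7.5 + 0.0001% Tween; 30 min RT. Then Amplex mix (PO/HRP/ThPP), 30 min RT dark, fluorescence. AOA 50uM used as positive control.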
hNpr1 antagonist – blocks ANP-stimulated signaling of human Npr1 receptor. Potency, µM (doses to about 46.3 µM), usual class: inhibitors. 1.6% of 76,000 active. P16066. HEK293 hNpr1 GloSensor cGMP, ANP-stimulated luminescence. AID 1347048; calls by dose curve; further: nearly all actives have a fitted effect of over 60% in size
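HEK293 cells stably expressing human Npr1 and cGMP GloSensor pGS-40F, loaded 2 h with 2% GloSensor reagent, given compound 30 min at room temperature. Luminescence read before and 20 min after 0.1 nM hNppA.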
NIH3T3 tox – cytotoxic compounds in NIH 3T3 cells; 4.3% of 94,000 active; Potency, µM (highest dose often 96.7 µM), actives largely listed as inhibitors; NIH 3T3 viability, CellTiter-Glo ATP luminescence, 48-72 h; further: nearly all actives have a fitted effect of over 55% in size
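Cells were seeded at 400 per well, treated with pin-transferred compound, and kept 48 or 72 hr at 37 °C before CellTiter-Glo addition and luminescence imaging of cellular ATP.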
HEK cytotox – kills HEK 293 cells | Potency, µM (titrated, usually from 115 µM), usual class: inhibitors | HEK 293 viability, ATP luminescence (CellTiter-Glo), 48-72 h | 6.6% of 94,000 active; further: nearly all actives have a fitted effect of over 60% in size
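250 HEK 293 cells/well; compound by pintool; incubated 48 or 72 hr at 37 degree Celsius; CellTiter-Glo added, 10 min RT, luminescence imaged.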
FLuc SDR -ATP – firefly luciferase binding stabilization, ATP absent; shares compounds with FLuc inh-1; Purified FLuc-C-HiBiT, Nano-Glo HiBiT luminescence, no ATP; Potency, µM (titrated, usually from 32.7 µM), actives largely listed as activators; 7.8% of 1,300 active; AID 1963318; further: nearly all actives have a fitted effect of over 55% in size
FLuc SDR ATP – binders stabilizing firefly luciferase, plus ATP. shares compounds with FLuc inh-1. purified FLuc-C-HiBiT + ATP, HiBiT complementation luminescence. Potency, µM (titrated, usually from 32.7 µM), hits mostly activators. 8.7% of 1,300 active. AID 1963319;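 further: signal reports ligand binding via conformational change of the enzyme rather than luciferase catalysis; nearly all actives have a fitted effect of over 55% in size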
FLuc inh-2 – firefly luciferase enzyme inhibition; Potency, µM (highest dose often 32.7 µM), hits mostly inhibitors; shares compounds with FLuc inh-1; purified FLuc-C-HiBiT enzyme, luciferin luminescence; 42% of 1,300 active; further: nearly all actives have a fitted effect of over 70% in size
Hits are given with their value; i = inactive; ? = inconclusive; nt = not tested or not shown; [ ] = another dose, or the depositor's remark. This is a sample that favours compounds with a hit; in the whole collection about 10% have one here. Unless noted, the call rests on the fitted dose curve; in most records, active means well fitted curve in the direction sought with a large enough effect; inconclusive means small, poorly fitted or top-dose-only effect, or another doubt; inactive means no such curve, though single readings can be large; an effect the other way counts as inactive or inconclusive.

SMILES	FLuc inh-1	GPT2 inhibitor	hNpr1 antagonist	NIH3T3 tox	HEK cytotox	FLuc SDR -ATP	FLuc SDR ATP	FLuc inh-2
O=C(Cc1ccsc1)N1CCCCCC1c1nc(-c2ccncc2)no1 (centres undefined)	i	i	i	i	?	nt	nt	nt
O=C(CCCS(=O)(=O)c1ccc(Cl)cc1)Nc1ccc(O)c(-c2nc3ccccc3s2)c1	nt	nt	nt	nt	nt	i	i	i
CC(C)Oc1ccc(C(=O)Nc2nnc3n2CCS3)cc1	nt	nt	nt	nt	nt	i	?	?
COCCNC(=O)C[C@@H]1C[C@H]2O[C@H](CNC(=O)NCc3ccccc3)[C@@H](O)[C@H]2O1	i	i	i	i	i	nt	nt	nt
COc1ncccc1-c1cc2c(nc1OC)nc(CCc1ccccc1)n2C	i	i	i	?	?	nt	nt	nt
Cc1ccccc1CN1CC[C@H](c2nc3ccccc3s2)C1	7.9µM	i	i	?	71µM	i	i	?
O=C(Cc1cccc(F)c1)N1CC(Oc2ccc(-c3nc(-c4ccccc4)no3)cc2)C1	2µM	i	7.94µM	i	?	i	i	?
Cc1ncsc1CN1CCC(Cc2ncc(C)n2CC2CC2)C1 (centres undefined)	i	i	i	i	i	nt	nt	nt
CCOC(=O)N1CCc2c(sc(NCc3sccc3C)c2C(=O)Nc2ccc(OC)cc2OC)C1	nt	nt	nt	nt	nt	i	?	5µM
O=C1CC2(CCN(Cc3ccccc3)CC2)Oc2cc(Cl)ccc21	?	i	i	?	?	nt	nt	nt
Cc1ccc(OCC(=O)N2CCC[C@H]2c2nc(-c3ccc(C)cc3)no2)cc1	i	i	i	?	?	nt	nt	nt
CCc1ccc(NC(=O)N2CCCC(c3noc(COc4ccccc4)n3)C2)cc1 (centres undefined)	1.41µM	i	?	?	?	?	?	2.79µM
COc1ccc(C(=O)N2CCCC(c3nc(-c4ccccc4)no3)CCNC(=O)CC2)cc1 (centres undefined)	i	i	i	i	?	nt	nt	nt
Cn1cc(-c2cccc(COc3ccc4c(cnn4CC[S+](C)(=O)[O-])c3)c2)cn1	5.6µM	i	?	?	?	i	?	?
CCCc1ccc(-c2nc(C3CCOC3)no2)cc1 (centres undefined)	1.1µM	i	?	i	?	i	?	7µM
COCCNC(=O)C1COC2(CCN(C(=O)c3ccccc3F)CC2)N1C(=O)c1ccco1 (centres undefined)	i	i	i	i	i	nt	nt	nt
CNc1ccc(-c2noc([C@@H]3CCCN3Cc3cccc(OC)c3)n2)cn1	?	i	i	i	i	nt	nt	nt
CN(Cc1cccnc1)c1ccc2ncc(Nc3cccc(N[S+](C)(=O)[O-])c3)n2n1	i	i	i	?	i	nt	nt	nt
COc1ccccc1Nc1ccnc(N2CCN(C(=O)C3CC3)CC2)n1	nt	i	nt	?	?	nt	nt	nt
O=C1CCN(S(=O)(=O)c2ccc3c(c2)CCC3)CCCC(C(=O)NCc2ccccc2)CCN1 (centres undefined)	i	i	i	i	i	nt	nt	nt
COc1ccc(NC(=O)c2cccc3c2CCN3C(=O)Nc2ccc(F)cc2)c(C)c1	2.2µM	i	11µM	i	i	i	0.7µM	0.56µM
COc1ccccc1CNC(=O)C1CCN(c2cc(C(F)(F)F)ncn2)CC1	i	i	i	i	?	nt	nt	nt
CCN(CC)c1cc(CCC(=O)O)ccn1	6.3µM	i	i	i	i	i	1.6µM	1.4µM
Cc1c(-c2ccccc2F)[nH]c2ccc(CNC(=O)C3CCCN(C(N)=O)C3)cc12 (centres undefined)	3.5µM	i	i	?	?	i	?	5.6µM
Cc1c(NC(=O)c2ccc(I)o2)cccc1-c1nc2ccccc2s1	nt	nt	nt	nt	nt	i	i	7µM
SMILES	FLuc inh-1	GPT2 inhibitor	hNpr1 antagonist	NIH3T3 tox	HEK cytotox	FLuc SDR -ATP	FLuc SDR ATP	FLuc inh-2
O=C(O)c1cccc(-c2noc(-c3ccccc3F)n2)c1	nt	i	nt	nt	nt	11µM	0.005µM	0.0062µM
COCC1CCN(c2ccc(-c3nc(-c4ccccc4C)no3)cn2)C1 (centres undefined)	14µM	i	?	i	?	i	i	?
COc1cccc(-n2cc(CN(C)c3ncncn3)cn2)c1	13µM	i[11.5 µM]	i	i	i	i	i	i
CCC(C)(C)NC(=O)c1ccc(-c2nnc3ccc(NC(=O)C4CC4)cn23)cc1	i	i	i	i	?	nt	nt	nt
O=C(O)CCn1ncc2cc(OCc3ccc(-c4cccc(CO)c4)cc3)ccc21	20µM	?	i	?	i	i	i	?
O=C(Nc1ccc2c(c1)C(=O)N1CCC[C@H]1C(=O)N2)c1cc(-c2ccccc2)n[nH]1	i	i	i	?	i	nt	nt	nt
COc1ccc(C(=O)N2CCC(c3n[nH]c(=O)n3Cc3ccc(F)cc3)CC2)c(C)c1	i	i	i	i	i	nt	nt	nt
COc1cccc(C(CC(=O)NCC(C)C)c2c[nH]c3ccccc23)c1 (centres undefined)	i	i	i	i	i	nt	nt	nt
Clc1ccc(OCc2nc3ccccc3n2Cc2ccccc2)c(Cl)c1	nt	nt	nt	nt	nt	i	i	?
O=C(Nc1ccc(F)cc1)N1CCC(O)(c2csc(CN3CC[C@@H](O)C3)n2)CC1	i	i	i	?	i	nt	nt	nt
COCCNC(=O)[C@@H](C)C1CC[C@@]2(C)Cc3sc(CSc4ccccc4)nc3[C@@H](C)[C@@H]2[C@H]1O (some centres undefined)	7.08µM	i	11.2µM	?	?	i	?	?
Cc1ccc2nc([C@H]3CCN(Cc4cccs4)C3)[nH]c2c1	7.1µM	i	i	?	56µM	i	i	?
Cn1nc(-c2cccs2)cc1-c1nc(C2CCOC2)no1 (centres undefined)	?	i	i	?	?	nt	nt	nt
Cc1ccc(C(=O)Nc2cccc(-c3ccc(N4CCN(C)CC4)nn3)c2)cc1C	6.3µM	i	i	25µM	?	?	?	3.9µM
Cc1ccc(C(=O)N2CCCC2C(=O)Nc2cccc(-n3cccn3)c2)cn1 (centres undefined)	i	i	i	i	i	nt	nt	nt
COc1cc(-c2nc(-c3c(C)noc3C)cc3c2cc(C)n3C)ccn1	i	i	i	?	?	nt	nt	nt
O=C(Nc1cc(-c2ccccn2)nn1-c1ccccc1)c1ccc(C(F)(F)F)cc1	nt	i	nt	?	?	nt	nt	nt

Screening data from PubChem BioAssay.
